PubChem BioAssay (NCATS)
Records with an inconclusive call do not appear. Calls of active or inactive are those of the source. Unless noted, calls come from the whole dose curve; as a rule, active = well fitted curve in the direction sought with a large enough effect; inconclusive = small, poorly fitted or top-dose-only effect, or another doubt; inactive = no such curve, though single readings can be large; an effect the other way counts as inactive or inconclusive.

What was measured:
[1] = biological target: ATP-dependent 6-phosphofructokinase (Trypanosoma brucei brucei) (UniProt O15648); assay: qHTS Assay to Find Inhibitors of T. brucei phosphofructokinase: hit validation (AID 492961);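 note: luminescence reports ADP formed as PFK phosphorylates fructose-6-phosphate with ATP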
Procedure, shortened: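 ADP-Glo luminescence read-out of ADP formed by 1.25 nM PFK from 0.1 mM ATP and 0.5 mM F6P (TEA pH 8.0, 45 min, RT). Compounds titrated; activity normalized to no-enzyme and full-enzyme controls.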

[2] = biological target: Ubiquitin carboxyl-terminal hydrolase 1 (Homo sapiens) (UniProt O94782); assay: Inhibitors of USP1/UAF1: Pilot qHTS (AID 504865);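 note: rhodamine fluorescence freed from ubiquitin-rhodamine substrate followed over time; top concentration of the series differs between compounds; nearly all actives have a fitted effect of over 35% in size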
Procedure, shortened: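 USP1/UAF1 complex (1nM) preincubated with compound 15 min at room temperature, then Ub-Rho substrate (150nM final) added. Fluorescence read kinetically at 480/540 nm, 6 reads every 60 seconds. Buffer: 50mM HEPES pH 7.8, 0.5mM EDTA, 0.1 mg/ml BSA, 1mM TCEP, 0.01% Tween-20.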

[3] = biological target: Luciferin 4-monooxygenase (Photinus pyralis) (UniProt P08659); assay: Biochemical firefly luciferase enzyme assay for NPC (AID 624030);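 note: purified P. pyralis luciferase at 10 nM with luciferin and ATP substrate; nearly all actives have a fitted effect of over 70% in size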
Procedure, shortened: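 Direct inhibition of firefly luciferase enzyme (10 nM final, 50 mM Tris Acetate) assessed by luminescence within 5 minutes. Percent activity scaled between DMSO and PTC124 positive control, with concentration-effect curves classified by fit quality and response.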

[4] = S16 Schwann cell viability assay (CellTiter-Glo assay) (AID 624031);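 note: cellular ATP luminescence as a viability measure; nearly all actives have a fitted effect of over 70% in size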
Procedure, shortened: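 Native S16 rat Schwann cells in DMEM/10% FBS without phenol red were incubated overnight, then exposed to compounds for 24 h at 37 °C/5% CO2. Viability was read as ATP luminescence (CellTiter-Glo), normalized to no-cell wells and DMSO (0%).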

[5] = S16 Schwann cell PMP22 intronic element firefly luciferase assay (AID 624032); note: nearly all actives have a fitted effect of over 30% in size
Procedure, shortened: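 Luciferase reporter of PMP22 intronic-element expression in stably transfected S16 rat Schwann cells, read by ONE-Glo luminescence after 24 h compound exposure at 37 C. Activity scaled between DMSO (0%) and positive-control PTC124; concentration-effect curves quality-classified.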

[6] = S16 Schwann cell PMP22 intronic element beta-lactamase assay (AID 624044; calls by dose curve; note: nearly all actives have a fitted effect of over 15% in size)
Procedure, shortened: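 Rat S16 Schwann cells with beta-Lac driven by a PMP22 intronic element, compound-treated 24 h at 37 °C. LiveBLAzer FRET B/G read: 460 nm normalized to potassium clavulanate vs DMSO; 535 nm FRET as viability; concentration-effect curves classified.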

[7] = biological target: Rap guanine nucleotide exchange factor 3 (Homo sapiens) (UniProt O95398); assay: Confirmatory qHTS for antagonist of cAMP-regulated guanine nucleotide exchange factor 3 (EPAC1) (AID 1645880); settings: EPAC1 Rap1B-BODIPY-GDP exchange, fluorescence; activity, negative = inhibition: at 115 µM (top of the series); note: nearly all actives have a fitted effect of over 55% in size
Procedure, shortened: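 Nucleotide exchange uses 100 nM EPAC1, 250 nM RAP1B-BODIPY-GDP and 50 uM GDP, with compounds in a concentration-titration series. After 5 min at room temperature, fluorescence (480 nm ex/540 nm em) is read every 5 min for 30 min. Data are normalized to control ATA and DMSO.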

[8] = biological target: Rap guanine nucleotide exchange factor 3 (Homo sapiens) (UniProt O95398); assay: Confirmatory qHTS for agonist of cAMP-regulated guanine nucleotide exchange factor 3 (EPAC1) (AID 1645881);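 note: EPAC1 catalysed release of BODIPY-GDP from Rap1B seen as fluorescence loss; nearly all actives have a fitted effect of over 75% in size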
[9] = biological target: Rap guanine nucleotide exchange factor 3 (Homo sapiens) (UniProt O95398); assay: Counterscreen qHTS for antagonist of cAMP-regulated guanine nucleotide exchange factor 3 (EPAC1) (AID 1645888);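 note: fluorescence loss as bound BODIPY-GDP is released from Rap1B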
Procedure, shortened: (§1)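 Rap1B-BODIPY-GDP 250 nM + GDP 50 uM; cpds 7-pt, final 9.74 nM–152 uM (activator mode) or from 7.32 nM upwards (inhibitor mode); RT; FI 480/540 nm at 5 and 30 min, then ± cAMP, reread.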

[10] = biological target: Rap guanine nucleotide exchange factor 3 (Homo sapiens) (UniProt O95398); assay: Counterscreen qHTS for agonist of cAMP-regulated guanine nucleotide exchange factor 3 (EPAC1) (AID 1645889); note: nearly all actives have a fitted effect of over 40% in size
Procedure, shortened: as §1

[11] = qHTS profiling for inhibitors of Plasmodium falciparum proliferation (AID 504749); note: nearly all actives have a fitted effect of over 60% in size; note: potency is the fitted concentration of half-maximal effect; settings: P. falciparum in erythrocytes, SYBR Green DNA, 72 h; parasite line A
Procedure, shortened: (§2)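 Three-day growth assay of blood-stage parasites in erythrocytes (0.3% parasitemia, 2.5% hematocrit) at 37 C, 5% CO2, quantified by SYBR Green DNA staining after overnight detergent lysis.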

7G8 = assay: as above; settings: P. falciparum in erythrocytes, SYBR Green DNA, 72 h; series mostly up to 28.7 µM
Procedure, shortened: as §2

AA1029 = assay: as above; settings: P. falciparum in erythrocytes, SYBR Green DNA, 72 h; series mostly up to 28.7 µM
Procedure, shortened: as §2

AS120 = assay: as above; settings: P. falciparum in erythrocytes, SYBR Green DNA, 72 h; series mostly up to 28.7 µM
Procedure, shortened: as §2

ATS189 = assay: as above; settings: P. falciparum in erythrocytes, SYBR Green DNA, 72 h; series mostly up to 28.7 µM
Procedure, shortened: as §2

ATS95 = assay: as above; settings: P. falciparum in erythrocytes, SYBR Green DNA, 72 h; series mostly up to 28.7 µM
Procedure, shortened: as §2

C2A = assay: as above; settings: P. falciparum in erythrocytes, SYBR Green DNA, 72 h; series mostly up to 28.7 µM
Procedure, shortened: as §2

CP185 = assay: as above; settings: P. falciparum in erythrocytes, SYBR Green DNA, 72 h; series mostly up to 28.7 µM
Procedure, shortened: as §2

CP191 = assay: as above; settings: P. falciparum in erythrocytes, SYBR Green DNA, 72 h; series mostly up to 28.7 µM
Procedure, shortened: as §2

CP192 = assay: as above; settings: P. falciparum in erythrocytes, SYBR Green DNA, 72 h; series mostly up to 28.7 µM
Procedure, shortened: as §2

CP194 = assay: as above; settings: P. falciparum in erythrocytes, SYBR Green DNA, 72 h; series mostly up to 28.7 µM
Procedure, shortened: as §2

CP217 = assay: as above; settings: P. falciparum in erythrocytes, SYBR Green DNA, 72 h; series mostly up to 28.7 µM
Procedure, shortened: as §2

CP237 = assay: as above; settings: P. falciparum in erythrocytes, SYBR Green DNA, 72 h; series mostly up to 28.7 µM
Procedure, shortened: as §2

CP238 = assay: as above; settings: P. falciparum in erythrocytes, SYBR Green DNA, 72 h; series mostly up to 28.7 µM
Procedure, shortened: as §2

CP247 = assay: as above; settings: P. falciparum in erythrocytes, SYBR Green DNA, 72 h; series mostly up to 28.7 µM
Procedure, shortened: as §2

CP252 = assay: as above; settings: P. falciparum in erythrocytes, SYBR Green DNA, 72 h; series mostly up to 28.7 µM
Procedure, shortened: as §2

CP256 = assay: as above; settings: P. falciparum in erythrocytes, SYBR Green DNA, 72 h; series mostly up to 28.7 µM
Procedure, shortened: as §2

CP260 = assay: as above; settings: P. falciparum in erythrocytes, SYBR Green DNA, 72 h; series mostly up to 28.7 µM
Procedure, shortened: as §2

CP262 = assay: as above; settings: P. falciparum in erythrocytes, SYBR Green DNA, 72 h; series mostly up to 28.7 µM
Procedure, shortened: as §2

CP265 = assay: as above; settings: P. falciparum in erythrocytes, SYBR Green DNA, 72 h; series mostly up to 28.7 µM
Procedure, shortened: as §2

CP269 = assay: as above; settings: P. falciparum in erythrocytes, SYBR Green DNA, 72 h; series mostly up to 28.7 µM
Procedure, shortened: as §2

CP286 = assay: as above; settings: P. falciparum in erythrocytes, SYBR Green DNA, 72 h; series mostly up to 28.7 µM
Procedure, shortened: as §2

CP297 = assay: as above; settings: P. falciparum in erythrocytes, SYBR Green DNA, 72 h; series mostly up to 28.7 µM
Procedure, shortened: as §2

CP335 = assay: as above; settings: P. falciparum in erythrocytes, SYBR Green DNA, 72 h; series mostly up to 28.7 µM
Procedure, shortened: as §2

DFO2036 = assay: as above; settings: P. falciparum in erythrocytes, SYBR Green DNA, 72 h; series mostly up to 28.7 µM
Procedure, shortened: as §2

DIV14 = assay: as above; settings: P. falciparum in erythrocytes, SYBR Green DNA, 72 h; series mostly up to 28.7 µM
Procedure, shortened: as §2

DIV17 = assay: as above; settings: P. falciparum in erythrocytes, SYBR Green DNA, 72 h; series mostly up to 28.7 µM
Procedure, shortened: as §2

Dd2 = assay: as above; settings: P. falciparum in erythrocytes, SYBR Green DNA, 72 h; series mostly up to 28.7 µM
Procedure, shortened: as §2

ECU = assay: as above; settings: P. falciparum in erythrocytes, SYBR Green DNA, 72 h; series mostly up to 28.7 µM
Procedure, shortened: as §2

FAB9 = assay: as above; settings: P. falciparum in erythrocytes, SYBR Green DNA, 72 h; series mostly up to 28.7 µM
Procedure, shortened: as §2

GB4 = assay: as above; settings: P. falciparum in erythrocytes, SYBR Green DNA, 72 h; series mostly up to 28.7 µM
Procedure, shortened: as §2

ICS = assay: as above; settings: P. falciparum in erythrocytes, SYBR Green DNA, 72 h; series mostly up to 28.7 µM
Procedure, shortened: as §2

JCK = assay: as above; settings: P. falciparum in erythrocytes, SYBR Green DNA, 72 h; series mostly up to 28.7 µM
Procedure, shortened: as §2

N140 = assay: as above; settings: P. falciparum in erythrocytes, SYBR Green DNA, 72 h; series mostly up to 28.7 µM
Procedure, shortened: as §2

P93_24 = assay: as above; settings: P. falciparum in erythrocytes, SYBR Green DNA, 72 h; series mostly up to 28.7 µM
Procedure, shortened: as §2

P94_40 = assay: as above; settings: P. falciparum in erythrocytes, SYBR Green DNA, 72 h; series mostly up to 28.7 µM
Procedure, shortened: as §2

PC49 = assay: as above; settings: P. falciparum in erythrocytes, SYBR Green DNA, 72 h; series mostly up to 28.7 µM
Procedure, shortened: as §2

SC27B = assay: as above; settings: P. falciparum in erythrocytes, SYBR Green DNA, 72 h; series mostly up to 28.7 µM
Procedure, shortened: as §2

TAB109 = assay: as above; settings: P. falciparum in erythrocytes, SYBR Green DNA, 72 h; series mostly up to 28.7 µM
Procedure, shortened: as §2

TAB113 = assay: as above; settings: P. falciparum in erythrocytes, SYBR Green DNA, 72 h; series mostly up to 28.7 µM
Procedure, shortened: as §2

TAB165 = assay: as above; settings: P. falciparum in erythrocytes, SYBR Green DNA, 72 h; series mostly up to 28.7 µM
Procedure, shortened: as §2

W2 = assay: as above; settings: P. falciparum in erythrocytes, SYBR Green DNA, 72 h; series mostly up to 28.7 µM
Procedure, shortened: as §2

Measured: Potency

Sequence of Rap guanine nucleotide exchange factor 3 (Homo sapiens) (O95398 whole entry, looked up): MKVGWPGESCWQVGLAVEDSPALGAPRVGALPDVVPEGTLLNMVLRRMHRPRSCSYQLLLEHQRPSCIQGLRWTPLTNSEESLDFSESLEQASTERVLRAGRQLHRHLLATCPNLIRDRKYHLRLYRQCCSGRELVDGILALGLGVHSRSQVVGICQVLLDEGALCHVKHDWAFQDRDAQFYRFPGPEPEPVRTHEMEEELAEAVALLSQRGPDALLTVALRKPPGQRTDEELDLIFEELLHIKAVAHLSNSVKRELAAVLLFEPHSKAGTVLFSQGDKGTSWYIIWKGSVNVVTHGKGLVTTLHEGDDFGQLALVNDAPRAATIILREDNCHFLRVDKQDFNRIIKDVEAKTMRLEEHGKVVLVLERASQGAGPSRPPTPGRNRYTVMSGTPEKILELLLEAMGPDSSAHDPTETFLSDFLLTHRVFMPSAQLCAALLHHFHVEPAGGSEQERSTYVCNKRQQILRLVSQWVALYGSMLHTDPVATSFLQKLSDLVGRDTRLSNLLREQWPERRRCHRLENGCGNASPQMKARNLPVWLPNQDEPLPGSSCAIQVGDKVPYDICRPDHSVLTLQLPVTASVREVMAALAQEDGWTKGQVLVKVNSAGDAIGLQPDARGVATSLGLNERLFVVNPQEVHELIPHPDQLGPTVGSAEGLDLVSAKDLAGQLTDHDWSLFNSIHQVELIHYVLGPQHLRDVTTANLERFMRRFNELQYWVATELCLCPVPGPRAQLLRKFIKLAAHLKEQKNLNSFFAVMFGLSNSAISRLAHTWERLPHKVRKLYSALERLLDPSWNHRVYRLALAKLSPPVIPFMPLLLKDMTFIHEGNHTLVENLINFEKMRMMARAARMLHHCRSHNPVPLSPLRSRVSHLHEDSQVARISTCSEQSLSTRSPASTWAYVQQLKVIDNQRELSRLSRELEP
Sequence of Luciferin 4-monooxygenase (Photinus pyralis) (P08659 whole entry, looked up): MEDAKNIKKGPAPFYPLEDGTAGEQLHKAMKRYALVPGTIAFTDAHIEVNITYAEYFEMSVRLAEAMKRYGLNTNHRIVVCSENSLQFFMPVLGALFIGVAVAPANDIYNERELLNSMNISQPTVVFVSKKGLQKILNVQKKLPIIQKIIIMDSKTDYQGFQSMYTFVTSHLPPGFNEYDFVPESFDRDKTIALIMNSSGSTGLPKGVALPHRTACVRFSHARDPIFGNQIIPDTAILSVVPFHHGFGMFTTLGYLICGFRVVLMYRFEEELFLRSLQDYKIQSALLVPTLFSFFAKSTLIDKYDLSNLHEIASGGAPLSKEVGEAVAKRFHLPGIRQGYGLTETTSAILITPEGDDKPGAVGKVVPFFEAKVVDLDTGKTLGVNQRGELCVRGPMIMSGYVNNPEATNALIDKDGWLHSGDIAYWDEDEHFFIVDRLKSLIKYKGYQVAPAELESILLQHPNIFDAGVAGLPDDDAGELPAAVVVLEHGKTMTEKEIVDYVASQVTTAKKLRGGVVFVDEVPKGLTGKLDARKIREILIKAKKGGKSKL
Sequence of Ubiquitin carboxyl-terminal hydrolase 1 (Homo sapiens) (O94782 whole entry, looked up): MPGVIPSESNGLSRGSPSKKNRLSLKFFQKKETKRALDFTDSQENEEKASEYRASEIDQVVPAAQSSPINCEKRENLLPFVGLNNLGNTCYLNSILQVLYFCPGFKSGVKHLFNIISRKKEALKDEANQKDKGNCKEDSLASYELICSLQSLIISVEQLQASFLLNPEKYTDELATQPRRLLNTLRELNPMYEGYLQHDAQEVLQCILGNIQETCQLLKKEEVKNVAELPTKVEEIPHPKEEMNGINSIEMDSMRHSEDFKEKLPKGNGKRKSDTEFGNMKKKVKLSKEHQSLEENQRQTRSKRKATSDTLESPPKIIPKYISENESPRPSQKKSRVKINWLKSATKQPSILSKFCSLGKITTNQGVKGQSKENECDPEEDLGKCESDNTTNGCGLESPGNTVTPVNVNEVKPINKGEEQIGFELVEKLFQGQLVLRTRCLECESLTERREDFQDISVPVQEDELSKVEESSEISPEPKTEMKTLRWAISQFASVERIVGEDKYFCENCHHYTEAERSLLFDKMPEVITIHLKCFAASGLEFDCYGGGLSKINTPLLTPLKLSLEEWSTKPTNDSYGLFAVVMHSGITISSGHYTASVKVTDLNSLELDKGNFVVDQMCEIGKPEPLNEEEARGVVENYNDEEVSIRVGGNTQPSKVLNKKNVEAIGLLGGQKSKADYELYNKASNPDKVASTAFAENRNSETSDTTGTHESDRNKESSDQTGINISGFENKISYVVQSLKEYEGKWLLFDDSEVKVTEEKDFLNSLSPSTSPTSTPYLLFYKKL
Sequence of ATP-dependent 6-phosphofructokinase (Trypanosoma brucei brucei) (O15648 whole entry, looked up): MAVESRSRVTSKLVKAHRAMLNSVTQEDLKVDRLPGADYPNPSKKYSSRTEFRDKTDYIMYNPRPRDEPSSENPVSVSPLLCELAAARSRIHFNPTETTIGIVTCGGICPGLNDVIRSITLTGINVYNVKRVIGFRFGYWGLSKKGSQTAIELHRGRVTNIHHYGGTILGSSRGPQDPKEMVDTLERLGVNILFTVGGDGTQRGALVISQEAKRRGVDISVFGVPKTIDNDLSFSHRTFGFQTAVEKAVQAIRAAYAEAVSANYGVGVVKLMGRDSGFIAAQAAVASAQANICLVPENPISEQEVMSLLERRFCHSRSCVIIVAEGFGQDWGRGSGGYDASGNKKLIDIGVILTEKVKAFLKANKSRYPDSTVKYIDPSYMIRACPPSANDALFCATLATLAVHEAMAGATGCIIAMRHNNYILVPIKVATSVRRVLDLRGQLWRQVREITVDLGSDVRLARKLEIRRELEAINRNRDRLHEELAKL

C=C[C@]1(C)C[C@@H](OC(=O)CSCCN(CC)CC)[C@]2(C)C(C)CC[C@]3(CCC(=O)[C@H]32)[C@@H](C)[C@@H]1O (some centres not stated)
inactive: [1] | [2] | [3] | [4] | [5] | [6] | [7] | [8] | [9] | [10] | CP192 | CP262 | FAB9 | JCK | PC49
active: [11] 10 µM | 7G8 11.2 µM | AA1029 5.01 µM | AS120 10 µM | ATS189 8.91 µM | ATS95 7.94 µM | C2A 11.2 µM | CP185 5.01 µM | CP191 7.94 µM | CP194 7.57 µM | CP217 10 µM | CP237 8.91 µM | CP238 11.2 µM | CP247 6.31 µM | CP252 7.08 µM | CP256 8.91 µM | CP260 5.62 µM | CP265 8.91 µM | CP269 6.75 µM | CP286 3.55 µM | CP297 6.75 µM | CP335 5.36 µM | DFO2036 10 µM | DIV14 15.1 µM | DIV17 13.5 µM | Dd2 3.16 µM | ECU 12.6 µM | GB4 6.75 µM | ICS 3.98 µM | N140 8.91 µM | P93_24 5.01 µM | P94_40 4.47 µM | SC27B 7.94 µM | TAB109 3.98 µM | TAB113 11.2 µM | TAB165 7.08 µM | W2 2.13 µM
